Compound activity from PubChem.
Only a sample is shown.
TNAP inh pNP: inhibitors of human tissue-nonspecific alkaline phosphatase. inhibition, % at 20 µM. purified TNAP, pNPP hydrolysis, absorbance 405 nm. 21,000 tested, under 10 active. AID 615. P05186
Target sequence (P05186 whole entry, looked up): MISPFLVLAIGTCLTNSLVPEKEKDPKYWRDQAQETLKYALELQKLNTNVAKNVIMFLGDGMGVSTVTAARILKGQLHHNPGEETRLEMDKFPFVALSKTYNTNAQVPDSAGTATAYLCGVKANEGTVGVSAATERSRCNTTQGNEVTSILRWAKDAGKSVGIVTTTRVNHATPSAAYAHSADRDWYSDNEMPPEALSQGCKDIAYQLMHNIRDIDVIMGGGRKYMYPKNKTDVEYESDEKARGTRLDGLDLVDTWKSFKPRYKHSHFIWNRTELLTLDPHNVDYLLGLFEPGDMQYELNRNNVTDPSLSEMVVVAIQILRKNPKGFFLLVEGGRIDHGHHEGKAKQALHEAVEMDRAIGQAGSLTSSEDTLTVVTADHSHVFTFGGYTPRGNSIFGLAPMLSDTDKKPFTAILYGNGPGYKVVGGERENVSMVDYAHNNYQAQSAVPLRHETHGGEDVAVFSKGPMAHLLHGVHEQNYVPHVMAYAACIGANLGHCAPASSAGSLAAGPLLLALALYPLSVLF
TNAP Pi inh: human TNAP inhibition, phosphate detection. P05186. purified TNAP, pNPP, malachite green phosphate absorbance. inhibition, % at 20 µM. 21,000 tested, under 10 active
Each line names hits and unclear results; the compound was inactive in the other large screens.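 Rule for the calls: active = inhibition above 50% at the 20 µM single-dose screen; inactive = the rest.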

CCCS(=O)(=O)Nc1cc(C(F)(F)F)ccc1OCCOC	none
O=C1C2C3C=CC(C3=C3CCCCC3)C2C(=O)N1Cc1ccccc1 (stereo unspecified)	none
CC(=O)/C=C(\C)NCCNc1c(F)c(F)c(CO)c(F)c1F	none
Cc1cc(O)c(C(C)C)cc1NS(=O)(=O)c1ccccc1	none
O=C(O)C1C2C=CC3(CN(Cc4ccncc4)C(=O)C13)O2 (stereo unspecified)	none
O=C(CSc1ncn[nH]1)NCCCc1ccccc1	none
CCCOc1cccc(C2C(C(=O)c3ccc(C)o3)=C(O)C(=O)N2CCCN(C)C)c1 (stereo unspecified)	none
COC(=O)c1ccccc1NC(=O)CNC(=O)c1ccco1	none
CC(C)C1Oc2ccccc2N(CC(=O)NCCCN2C(C)CCCC2C)C1=O (stereo unspecified)	none
COC(=O)CCCC(=O)N1CCOCCN(C(=O)CCCC(=O)OC)CCOCC1	none
COC(=O)COc1ccc(S(=O)(=O)NCc2cccnc2)cc1C	none
COc1cc(N2CN=c3s/c(=C\c4ccccn4)c(=O)n3C2)cc(OC)c1OC	none
CCC(C)(C)NC(=O)C(c1cccc(OC)c1)N(C(=O)c1ccn[nH]1)c1cccc(OC)c1 (stereo unspecified)	none
Cc1cc(Oc2ccccc2)nc2ccc(O)cc12	none
O=C(CN1CCN(C(c2ccccc2)c2ccccc2)CC1)NC(=O)NCc1ccco1	none
CCN(CCO)C(=O)C12CCC(C)(C(=O)C1)C2(C)C (stereo unspecified)	none
CC(C)Cc1nc(N2CCOCC2)c(C#N)c2c1COC(C)(C)C2	none
O=C(COC(=O)c1ccc[nH]c1=O)NCC1CCCO1 (stereo unspecified)	none
CC(C)(C)NC(=O)C(c1ccccc1F)N(Cc1ccco1)C(=O)c1csnn1 (stereo unspecified)	none
CCCCn1nnnc1NCc1cccc(OC)c1OC	none
O=S(=O)(Nc1cccc2ccccc12)N1CCCC1	none
CC(=O)Nc1nc(CC(C)C)cc(-c2ccco2)c1C#N	none
Cc1cc(C(F)(F)F)nn1CCCNC(=O)c1cnccn1	none
Cc1nnc(NC(=O)C2CCCN(c3ncccn3)C2)s1 (stereo unspecified)	none
CCOC(=O)c1cc2c(ccn2C)n1CC(=O)N1CCN(c2ccccc2OC)CC1	none
C=CCOn1c(=O)c(=O)n(OCc2ccccc2)c2ccccc21	none
O=C(CCN1C(=O)c2ccccc2S1(=O)=O)Nc1nc2c(s1)CCCC2	none
CCCC(=O)c1c(NC(C)C)cc(C)oc1=O	none
CCSCc1nnc(SCC(=O)c2ccc(OC)cc2)n1C	none
CCCCC(CCC(=O)Nc1ccc(C(=O)OC)cc1)C(=O)O (stereo unspecified)	none
O=S(=O)(c1ccc(F)cc1)N1CCC(N2CCN(c3ccccc3)CC2)CC1	none
CC1=C(C(=O)OCC2CCCO2)C(c2ccncc2)C2=C(CC(C)(C)CC2=O)N1 (stereo unspecified)	none
O=C(O)C1C2C=CC(C2)C1C(=O)NCCCn1ccnc1 (stereo unspecified)	none
COc1cc(OC)c(NC2=NCCCCC2)cc1Cl	none
Cc1ccc(NC(=O)N2C(=O)C3(OCCO3)c3ccccc32)cc1	none
CCOC(=O)Cn1nnnc1C(CC)N(Cc1cccs1)Cc1cc2ccc(OC)cc2[nH]c1=O (stereo unspecified)	none
CCCCNC(=O)COC(=O)c1cc2c(C)nn(-c3ccccc3)c2s1	none
CCn1c(SCC(=O)Nc2cc3oc4ccccc4c3cc2OC)nnc1-c1cccs1	none
O=c1oc2cc(O)ccc2c2c1CCCC2	none
CCOC(=O)C1(c2nc(N)cs2)COC(=O)C1 (stereo unspecified)	none
CC(C)Cn1c(=O)c2c(nc3n2CCCN3CCc2ccccc2)n(C)c1=O	none
Cc1cccc(C)c1OCC(O)CNS(=O)(=O)c1ccccc1C(=O)N1CCCCC1 (stereo unspecified)	none
C=CCNC(=O)C1CC(=O)N(c2ccc(OCC(=O)Nc3ccccc3)cc2)C1 (stereo unspecified)	none
CSc1ccc(N2C(=O)NC3(CCCCC3)C2=O)cc1	none
CC(NC(=O)C(NC(=O)C1CCCN1C(=O)OC(C)(C)C)C(C)C)C(N)=O (stereo unspecified)	none
COc1ccc(C(=O)Nc2cccc(C)c2)cc1	none
CCCn1nnc(NC(=O)COc2ccc(C3CCCCC3)cc2)n1	none
Cc1cc(C)c(S(=O)(=O)n2nc(C)c(Br)c2C)c(C)c1	none
CC1(C(=O)N(CC(=O)NC2CCCC2)Cc2ccco2)CC(=O)N=C2C=CC=CN21 (stereo unspecified)	none
CCCn1c(=O)c(C(=O)Nc2nnc(C)s2)c(O)c2ccccc21	none
CN(C)c1nc(Oc2ccc(=O)[nH]n2)nc(N2CCCCC2)n1	none
Cc1cc(Br)ccc1NC(=O)CNC(=O)CN(C)Cc1nc2ccccc2c(=O)[nH]1	none
c1ccc(-n2ncc3c(N4CCN(c5ccccn5)CC4)nc(N4CCOCC4)nc32)cc1	none
CCOC(=O)C1CCCN(C(=O)CSc2nccn2C)C1 (stereo unspecified)	none
Cc1cc(C)n(-c2nncn2NC(=O)c2ccc(Cl)cc2O)n1	none
Cc1ccc(/C=C/C2=Cc3c(sc(NC(=O)CSc4n[nH]c(N)n4)c3C#N)C(C)(C)C2)o1	none
COC(=O)C1=C(C)OC(N)=C(C#N)C1c1cc(OC)c(OCC(N)=O)cc1Cl (stereo unspecified)	none
CC1(C)Oc2ccc(NC(=O)C3COc4ccccc4O3)cc2O1 (stereo unspecified)	none
CC(C)Oc1ccc(Cc2c(O)nc(NCCCN(C)C)[nH]c2=O)cc1	none
Clc1ccc(COc2ccccn2)c(Cl)c1	none
Cc1ccc2cc(CNC(C)C)c(=O)[nH]c2c1	none
Cc1ccccc1OCc1nc2ccccc2c(=O)n1NC(=O)c1ccco1	none
Cc1ccc2c(n1)sc1c(N)ncnc12	none
